The text below walks through data of PubChem BioAssay (NCI).

Structures are written as SMILES. Compounds without any hit were thinned out: in the full panel of roughly 83,000, 20% have a hit.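 How to read the values: 0–100, growth inhibition (40 = 60% inhibited); 0, no net growth; -100 to 0, cell death (-40 = 40% of starting cells died; -100 = all dead).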 The source made the active and inactive calls. How the source made its calls: active means growth percent below 10; inactive means the rest.

The test system of this experiment is HL-60(TB) leukemia. Description: NCI-60 one-dose screen, 48 h (100 = growth as untreated, 0 = no growth, -100 = all killed). The note with it: 10 µM unless noted.
As for `CC(C)(C)[C@H](OCc1cn([C@H]2C[C@@H](O)[C@@H](CO)O2)c(=O)[nH]c1=O)c1ccc(C#Cc2ccccc2)cc1[N+](=O)[O-]`, the growth is 70.4% (inactive).

Regarding `O=C1c2cccnc2C(=O)c2c1c(C(=O)OCCCN1CCOCC1)c1ccccn21`, the growth was -3.63% (active).

For `COc1ccc(-c2nc3sc4c(c3c(=O)[nH]2)CCCCCC4)cc1`, the growth is 29% (inactive).

For `O=C(Nc1ccc(N2CCNCC2)cn1)c1[nH]ncc1Nc1ncnc2sccc12`, the growth is 76.7% (inactive).

`Cc1cc(N2CCN(c3ccnc4cc(Cl)ccc34)CC2)nc(N2CCOCC2)n1`: the growth was 69.5% (inactive).

Turning to `O=C(Nc1cc(-c2ccccc2)[nH]n1)c1ccc(Cl)cc1`, the growth is 42.1% (inactive).

As for `CN1CCN(C(=O)OCCOCCOC(=O)N2CCN(C)CC2)CC1`, the growth is 98.2% (inactive).

Regarding `Ic1cccs1`, the growth is 104% (inactive).

In the case of `CC1=C(O)C(=O)C(c2c(C)cc(C)c(Br)c2C)=C(O)C1=O`, the growth was 53.4% (inactive).

Regarding `N#Cc1cnc2cc(OC[C@H](O)CO)c(NC(=O)CC3CSSC3)cc2c1Nc1ccc(OCc2cccc(F)c2)c(Cl)c1`, the growth is -83.4% (active).

As to `CN1CCCc2cc(/C=C3\SC(=S)N(C(Cc4ccc(O)cc4)C(=O)O)C3=O)ccc21` (stereo not given), the growth is 99.9% (inactive).

`Clc1ccc(N2N=C(c3cccc(Nc4ccncc4)c3)CC2c2ccc(Br)cc2)cc1` (stereo not given): the growth is 0.656% (active).

Take `CCOC(=O)c1ccc(N=Cc2sc(=O)[nH]c2O)cc1`: the growth was 101% (inactive).

As for `O=C(N/N=C/c1ccc(O)cc1O)c1ccc(Nc2ccnc(C(F)(F)F)c2)cc1`, the growth was 44.1% (inactive).

For `CC(=O)c1nc2ccccc2n1CCn1cc(CC(N)C(=O)O)c2ccccc21` (stereo not given), the growth was 100% (inactive).

With `O=C(Nc1ccc(Nc2ccncc2)cc1)c1ccc([N+](=O)[O-])cc1`, the growth was -75.2% (active).

In the case of `COc1cc2oc3cc(C)oc(=O)c3c2cc1OC`, the growth is 80.3% (inactive).

In the case of `C=CCNC(=O)c1ccc(OC)cc1`, the growth was 87.7% (inactive).

As to `COc1ccc(-c2csc(C3=C(O)CN(CCCN4CCCC4=O)C3=N)n2)cc1OC`, the growth is 114% (inactive).

In the case of `O=C1CC(=O)N(c2ccccc2)O1`, the growth is 103% (inactive).

With `COC(=O)Nc1nc2ccc(C(=O)c3cccs3)cc2[nH]1`, the growth is -45.1% (active).

On to `COc1cc(/C=C/C(=O)N2CCN(C(=O)c3cc(OC)c(OC)c(OC)c3)CC2)ccc1OCCCN1C(=O)c2cccc3cccc(c23)C1=O`, for which the growth was 56.7% (inactive).

Regarding `CC(C)CC(=O)Nc1n[nH]c2c1CN(C(=O)C1CCN(C)CC1)C2(C)C`, the growth was -26.2% (active).

As to `COc1ccc2nc3cc(Cl)ccc3c(Nc3ccc(O)cc3)c2c1`, the growth is 44.2% (inactive).

In the case of `Cc1sc(NC(=O)c2ccc(C(C)(C)C)cc2)c(C(=O)O)c1C`, the growth was 45.2% (inactive).

Take `CCCCCCCCCCN=C(c1ccc(N(C)C)cc1)c1ccc(N(C)C)cc1`: the growth was 11.2% (inactive).

Regarding `O=C(Nc1ccc(C(=O)Nc2ccc(C3=NCCCN3)cc2)cc1)Nc1ccc(C2=NCCCN2)cc1`, the growth is 44.2% (inactive).

For `COc1ccccc1N1CCCCC1`, the growth is 101% (inactive).

Regarding `CCc1c2c(nc3ccc(OC(=O)N4CCC(N5CCCCC5)CC4)cc13)-c1cc3c(c(=O)n1C2)COC(=O)[C@]3(O)CC`, the growth was -14% (active).

Consider `CC(C)(C)c1nn(-c2ccccc2)c2c1CC1(CN2Cc2ccc3c(c2)OCO3)C(=O)c2ccccc2C1=O`, for which the growth was 102% (inactive).

As to `O=C1C2CC=CCC2C(=O)N1CNc1ccc(Cl)cc1` (stereo not given), the growth is 52.9% (inactive).

With `CCOC(=O)n1cc(-c2nonc2-c2cn(C(=O)OCC)c3ccc(Br)cc23)c2ccccc21`, the growth is 93.9% (inactive).

Take `COc1cc(C(C)n2cc(-c3ccccc3)nn2)ccc1OC1CCCCC1` (stereo not given): the growth is 43.7% (inactive).

Take `O=C(Nc1ccc2[nH]ncc2c1)c1csc(Nc2ccccc2)n1`: the growth was 9.35% (active).

For the molecule `C=C(C)C1CCC(=C)C2CCC3(C)OC12/C=C(/COC(C)=O)CCC3O` (stereo not given), the growth was 90.8% (inactive).

With `Cc1cc(C)c(NC(=O)c2sc3nc4c(cc3c2N)CCCC4)c(C)c1`, the growth is -6.2% (active).

As to `CC(C)C1=CC2=C(C=O)C[C@@H]3[C@](C)(CCC[C@@]3(C)C(=O)OCC#CCN3CCCC3)[C@H]2CC1`, the growth is 54.5% (inactive).

Take `COc1cc(N2CCC(N(C)C)CC2)ccc1Nc1ncc(Cl)c(Nc2ccccc2P(C)(C)=O)n1`: the growth was 10% (inactive).

Regarding `COc1cc(NC(=O)c2cc3ccccc3nc2Nc2ccc(F)cc2)cc(OC)c1OC`, the growth is 47.2% (inactive).

For the molecule `Cc1c(C(=O)Nc2nc(-c3ccccc3)cs2)nnn1-c1cccc2ccccc12`, the growth was 54.4% [50 µM] (inactive).
